According to PubChem BioAssay (NCI):
This is part of a sample that, as a whole, favours compounds with a hit. Of some 79,000 tested, about 15% had one in any assay. Activity calls are given as the source filed them. Cut-off read from the data, not from the text of the source: active = growth inhibition above about 70%; inactive = the rest.

Experiment: NCI Yeast Anticancer Drug Screen. Data for the mlh1 strain (AID 171);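 note: 0% = growth of vehicle-treated control cultures of the same strain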
Conditions: S. cerevisiae mlh1 strain growth inhibition, stronger effect = higher value
Protocol: Growth inhibition of yeast strains with defined genetic alterations is measured as a screen for potential anti-cancer activity. Selected strains with alterations in DNA damage repair or cell cycle control were exposed to compounds and growth inhibition was measured relative to vehicle treated controls. The strain used in this assay is mlh1

Structure (SMILES) | growth inhibition (at 1.2 µM) | growth inhibition (at 3.7 µM) | growth inhibition (at 11.0 µM) | growth inhibition (at 33.0 µM) | growth inhibition (at 100.0 µM)
OC(c1ccc(Br)cc1)C(Cl)(Cl)Cl (stereo not given) | -10% (inactive) | -18% (inactive) | -6% (inactive) | 80% (active) | 97% (active)
C/C(=N\N=C(N)N)C(CN1CCOCC1)C(c1ccccc1)c1c(O)c2ccccc2oc1=O (stereo not given) | -2% (inactive) | -8% (inactive) | -7% (inactive) | 40% (inactive) | 96% (active)
CNCC(O)c1ccc(O)c(O)c1.[Pt].c1ccc([PH+](c2ccccc2)c2ccccc2)cc1.c1ccc([PH+](c2ccccc2)c2ccccc2)cc1 | -3% (inactive) | -1% (inactive) | 8% (inactive) | 91% (active) | 97% (active)
CCN(CCCl)CCCCNc1c2ccccc2nc2ccc(OC)cc12 | 4% (inactive) | 16% (inactive) | 51% (inactive) | 70% (active) | 96% (active)
Cc1cc[n+](C2=C(Nc3cccc(C(F)(F)F)c3)C(=O)c3ccccc3C2=O)cc1 | 3% (inactive) | -2% (inactive) | 1% (inactive) | 1% (inactive) | 10% (inactive)
CCCCCCCCCC[Se]C#N | -1% (inactive) | 0% (inactive) | 6% (inactive) | 26% (inactive) | 90% (active)
N#Cc1cc(N(CCCl)CCCl)c([N+](=O)[O-])cc1[N+](=O)[O-] | 34% (inactive) | 4% (inactive) | 34% (inactive) | 70% (active) | 92% (active)
O=C1NC(=S)NC(=O)C1=Cc1ccc([N+](=O)[O-])o1 | 15% (inactive) | 33% (inactive) | 21% (inactive) | 41% (inactive) | 81% (active)
